Test results published in PubChem BioAssay (EPA / NIEHS).
Inconclusive results are not listed. Calls of active or inactive are those of the source. How the source made its calls: active means hit-call score of the fitted dose curve at least 0.9, where 1 is the maximum; inconclusive means response in the unintended direction; inactive means score below 0.9.

Columns and labels:
[1] = TOX21_p53_BLA_p2_viability: Viability Assessment in the Tox21 HCT-116 p53 Agonism Beta-lactamase Assay, Phase 2 (AID 2283591);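 further: compound exposure lasted 16 h at 37 °C; actives lower the ATP signal meaning cytotoxicity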
In short: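 Cytotoxicity readout: CellTiter-Glo ATP luminescence, 30 min at room temperature, after the beta-lactamase read. Cells were HCT116 exposed 16 h at 37C to compounds pin-transferred at 217-fold dilution from DMSO stocks.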

[2] = biological target: Cellular tumor antigen p53 (Homo sapiens) (UniProt P04637); test: TOX21_p53_BLA_p2_ratio: Tox21 HCT-116 p53 Agonism Beta-lactamase Assay, Ratio, Phase 2 (AID 2283592)
Cellular tumor antigen p53 (Homo sapiens), sequence (P04637 whole entry, looked up): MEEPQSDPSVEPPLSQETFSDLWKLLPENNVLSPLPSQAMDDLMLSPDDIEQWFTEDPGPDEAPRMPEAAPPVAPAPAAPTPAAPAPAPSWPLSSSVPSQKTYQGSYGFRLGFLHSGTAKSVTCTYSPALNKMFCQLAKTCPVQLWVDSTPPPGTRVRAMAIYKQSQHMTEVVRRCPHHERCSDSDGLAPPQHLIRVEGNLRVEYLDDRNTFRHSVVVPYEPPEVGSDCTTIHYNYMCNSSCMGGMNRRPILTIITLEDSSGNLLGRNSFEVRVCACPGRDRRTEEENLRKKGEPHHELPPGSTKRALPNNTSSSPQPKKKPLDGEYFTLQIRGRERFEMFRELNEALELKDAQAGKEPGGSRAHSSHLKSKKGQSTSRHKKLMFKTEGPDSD
In short: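 Gain-of-signal p53 agonism was scored from the beta-lactamase FRET ratio (460/530 nm, 405 nm excitation) in HCT116 cells treated 16 h at 37C, 5% CO2, with DMSO serving as negative control and baseline.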

[3] = biological target: Cellular tumor antigen p53 (Homo sapiens) (UniProt P04637); test: TOX21_p53_BLA_p3_ratio: Tox21 HCT-116 p53 Agonism Beta-lactamase Assay, Ratio, Phase 3 (AID 2283596)
In short: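 HCT116 p53-bla cells (4000/well) given compound in DMSO (217-fold dilution) after 5 h, incubated 16 h at 37C. CCF4-AM substrate 2 h at room temperature; 460/530 nm emission ratio, gain fitted against DMSO.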

[4] = TOX21_p53_BLA_p4_viability: Viability Assessment in the Tox21 HCT-116 p53 Agonism Beta-lactamase Assay, Phase 4 (AID 2283597);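 further: hits lower the luminescence signal meaning cytotoxicity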
In short: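 Following a 16 h exposure at 37C, the treated HCT116 wells were first read for the FRET ratio. They were then lysed with CellTiter-Glo, and ATP luminescence was recorded after 30 min at room temperature.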

[5] = biological target: Cellular tumor antigen p53 (Homo sapiens) (UniProt P04637); test: TOX21_p53_BLA_p5_ratio: Tox21 HCT-116 p53 Agonism Beta-lactamase Assay, Ratio, Phase 5 (AID 2283599)
In short: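 Beta-lactamase reporter ratio (blue 460 nm over green 530 nm, 405 nm excitation) after 2 h CCF4-AM loading, in HCT-116 cells exposed 16 h at 37 C to compounds pinned at 217-fold dilution. Increases relative to DMSO baseline scored.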

[6] = TOX21_p53_BLA_p5_viability: Viability Assessment in the Tox21 HCT-116 p53 Agonism Beta-lactamase Assay, Phase 5 (AID 2283600)
In short: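 After the 460/530 nm beta-lactamase measurement, the wells received an ATP-detection luciferase reagent; signal was read 30 min later at RT. Compound treatment lasted 16 h on cells pre-incubated 5 h post-seeding.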

[7] = biological target: Cellular tumor antigen p53 (Homo sapiens) (UniProt P04637); test: TOX21_p53_BLA_p4_ratio: Tox21 HCT-116 p53 Agonism Beta-lactamase Assay, Ratio, Phase 4 (AID 2283601)
In short: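 Signal is the blue/green (460nm/530nm) ratio of cleaved versus uncleaved CCF4-AM substrate, read after 2 h substrate loading. Cells were HCT116 carrying the p53-responsive beta-lactamase reporter, dosed 16 h at 37C, 5% CO2; CellTiter-Glo measured in parallel.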

Measured: AC50

CC(Cl)C(Cl)Cl (centres undefined)
inactive: [1] | [2] | [3] | [4] | [5] | [6] | [7]

CC1(O)CCC(C(C)(C)O)CC1 (centres undefined)
inactive: [1] | [2] | [3] | [4] | [5] | [6] | [7]

CNc1ccccc1
inactive: [1] | [2] | [3] | [4] | [5] | [6] | [7]

CCc1ccc2c(c1)N(CC(C)CN(C)C)c1ccccc1S2 (centres undefined)
inactive: [2] | [3] | [5] | [6] | [7]
active: [1] 38.7 µM | [4] 36.2 µM

CCOC(=O)c1cccc(N)c1
inactive: [1] | [2] | [3] | [4] | [5] | [6] | [7]

CCCCCN(CCCCC)C(=O)C(CCC(=O)O)NC(=O)c1ccc(Cl)c(Cl)c1 (centres undefined)
inactive: [1] | [2] | [3] | [4] | [5] | [6] | [7]

CC(C)C(O)C(C)(C)CO (centres undefined)
inactive: [1] | [2] | [3] | [4] | [5] | [6] | [7]

Cc1ncc(CO)c(CN)c1O
inactive: [1] | [2] | [3] | [4] | [5] | [6] | [7]

C[C@@H](O)[C@H](N)C(=O)O
inactive: [1] | [2] | [3] | [4] | [5] | [6] | [7]

COc1ccc(CCNC[C@H](O)c2ccc(O)cc2)cc1OC
inactive: [1] | [2] | [3] | [4] | [5] | [6] | [7]

CCN(Cc1ccccc1)c1ccccc1
inactive: [1] | [2] | [3] | [4] | [5] | [6] | [7]

O=C(O)C(S)C(S)C(=O)O (centres undefined)
inactive: [1] | [2] | [3] | [4] | [5] | [6] | [7]

CCCCCCCCCCCC[N+](C)(C)CC(=O)O
inactive: [1] | [2] | [3] | [4] | [5] | [7]

O=NN(CCCl)C(=O)NCCCl
inactive: [1] | [2] | [3] | [4] | [5] | [7]

Cc1cc(NS(=O)(=O)c2ccc(N)cc2)nc(C)n1
inactive: [1] | [2] | [3] | [4] | [5] | [6] | [7]

CO
inactive: [1] | [2] | [3] | [4] | [5] | [7]
